Compounds with a hit are over-represented: about 10% of the library has one in this group of screens.
VDR inh: Inhibitors of the vitamin D receptor (VDR): qHTS. Vitamin D3 receptor (Homo sapiens), P11473. VDR-SRC2-3 peptide fluorescence polarization, 2 h. Potency, µM, without a hit: max response, negative = inhibition, actives largely listed as inhibitors. 0.93% of 400,000 active. AID 504847, 2011; also: potency is read from the fitted curve at half-maximal effect
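Fluorescence polarization assay measuring small-molecule disruption of VDR binding to the coregulator peptide SRC2-3. Compounds were pin-transferred (23 nl) into the reagent mix and incubated 2 h at room temperature before reading.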
PLK1 PBD inh: qHTS for Inhibitors of PLK1-PDB (polo-like kinase 1 - polo-box domain): Primary Screen | Plk1 PBD binding of FITC phosphopeptide, fluorescence polarization | Potency, µM, for the others: max response, negative = inhibition, usual class: inhibitors | 2.8% of 360,000 active | AID 720504, 2013; also: potency is read from the fitted curve at half-maximal effect; series mostly up to about 57 µM; nearly all actives have a fitted effect of over 65% in size
Target sequence (P53350 whole entry, looked up, the tested form may be a part): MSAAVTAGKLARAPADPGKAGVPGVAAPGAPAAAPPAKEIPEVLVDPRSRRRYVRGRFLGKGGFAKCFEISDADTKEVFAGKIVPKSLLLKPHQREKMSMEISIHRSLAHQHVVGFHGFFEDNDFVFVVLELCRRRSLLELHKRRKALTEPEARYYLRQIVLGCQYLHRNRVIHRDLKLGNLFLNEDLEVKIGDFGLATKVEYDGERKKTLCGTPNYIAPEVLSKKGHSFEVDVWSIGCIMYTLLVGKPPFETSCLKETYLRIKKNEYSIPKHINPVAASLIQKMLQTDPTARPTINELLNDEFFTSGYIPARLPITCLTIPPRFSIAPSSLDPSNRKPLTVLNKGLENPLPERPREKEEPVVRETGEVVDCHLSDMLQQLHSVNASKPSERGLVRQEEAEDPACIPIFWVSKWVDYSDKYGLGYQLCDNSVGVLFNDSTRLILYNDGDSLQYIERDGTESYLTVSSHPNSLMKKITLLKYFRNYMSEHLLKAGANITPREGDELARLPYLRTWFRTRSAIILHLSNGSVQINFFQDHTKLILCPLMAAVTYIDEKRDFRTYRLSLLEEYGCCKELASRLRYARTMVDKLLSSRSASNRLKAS
MmCpn inh: Inhibitors of TCP-1 ring complex (TRiC) of Methanococcus maripaludis (MmCpn): qHTS. Chaperonin Mm-Cpn (Methanococcus maripaludis). 0.031% of 330,000 active. purified Mm-Cpn ATPase, ADP Transcreener TR-FRET. AID 504842, 2011. Potency, µM (series often up to 76.9 µM), without a hit: at the highest dose activity, negative = inhibition, usual class: inhibitors; also: potency is read from the fitted curve at half-maximal effect; nearly all actives have a fitted effect of over 80% in size
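ATPase turnover read by TR-FRET ADP competition (Eu cryptate antibody/ADP-d2, 665/590 nm): 10uM ATP final, 25nM Mm-CPN final, 30 min 37degC after 10-min compound preincubation, pH 7.4 Tris/KCl/MgCl2/DTT buffer.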
G9a inh: qHTS Assay for Inhibitors of Histone Lysine Methyltransferase G9a. Histone-lysine N-methyltransferase EHMT2 (Homo sapiens), Q96KQ7. Potency, µM (highest dose often 102 µM), without a hit: at the top dose activity, negative = inhibition, usual class: inhibitors. 8.8% of 350,000 active. G9a H3K9 monomethylation, AlphaScreen, 2 h; also: potency is read from the fitted curve at half-maximal effect; nearly all actives have a fitted effect of over 75% in size
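AlphaScreen detection with an anti-monomethyl H3K9 antibody quantified product after a 2 h room-temperature reaction containing 500 nM biotinylated H3K9 peptide, 20 µM SAM and 20 nM enzyme, which had been preincubated 15 min with compound.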
Sfp PPTase inh: qHTS Assay for Inhibitors of Bacillus subtilis Sfp phosphopantetheinyl transferase (PPTase). 4'-phosphopantetheinyl transferase ffp (Bacillus subtilis), Q9F4F7. Biochemical Sfp PPTase activity, qHTS. Potency, µM, for the others: largest response in the series, negative = inhibition, actives largely listed as inhibitors. 3.5% of 310,000 active. AID 1490, 2009;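 also: the enzyme is Sfp with the accession as filed and its product quenches rhodamine fluorescence; potency is read from the fitted curve at half-maximal effect; 0% = enzyme reaction without inhibitor and -100% = no enzyme wells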
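After 15 min at room temperature with compound, 15 nM Sfp received 5 uM rhodamine-CoA plus 12.5 uM BHQ-2-ybbR (50 mM Hepes pH 7.6, 10 mM MgCl2). Rate came from the fluorescence difference over 30 min, ex 525/em 598 nm.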
CCT modulator: High-Throughput Screening for Modulators of Cytosolic Chaperonin Activity | purified chaperonin ATPase assay, HTRF ADP detection, 30 min | activity change, % (concentration not given with the values), hits read low | 0.3% of 360,000 active; in the data active = activity change below about -30%
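Enzyme 40 or 20 nM (batch-dependent) in Tris pH 7.4/KCl/MgCl2/DTT; cpd 76 uM single point; ATP 10 uM; 30 min 37 °C; Transcreener ADP HTRF detection, 30 min RT; ratio 665/615.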
* marks the source's active call; other numbers are inactive results; u = inconclusive; x = no result shown; [ ] = dose if it differs, or a comment. Unless noted, calls follow the shape of the dose curve; as a rule, active = well fitted curve in the direction sought with a large enough effect; inconclusive = small, poorly fitted or top-dose-only effect, or another doubt; inactive = no such curve, though single readings can be large; an effect the other way counts as inactive or inconclusive. Unless noted, % is scaled to controls: 0 for no effect and ±100 for the full control effect.

SMILES | VDR inh | PLK1 PBD inh | MmCpn inh | G9a inh | Sfp PPTase inh | CCT modulator
CNC(=S)N1CCC(NC(=O)C23CC4CC(CC(C4)C2)C3)CC1 | u | 8.4µM* | 1% | 5% | 12% | -1
CCOC(=O)c1c(C)[nH]c(C)c1S(=O)(=O)N1CCCC(C(=O)Nc2ccc(C)c(N(C)C)c2)C1 (configuration not stated) | -2% | x | x | -33%[59 µM] | x | x
CCN(CC)S(=O)(=O)c1ccc(Cl)c(C(=O)NCC2CCCO2)c1 (configuration not stated) | -3% | -3% | 1% | 3% | 9% | -4
COc1cc(CNn2c(C)n[nH]c2=S)cc(Cl)c1OCC(=O)NC(C)(C)C | -15% | -13% | -1% | x | -7% | 0
CCCNC(=O)N1CCN(Cc2ccco2)CC1 | -14% | -12% | 0% | -4% | 7% | -63*
COc1cc(/C=C2/NC(=O)N(CC(=O)Nc3cccc(C)c3)C2=O)ccc1OCC(N)=O | u | 27µM* | 1% | 20% | 3% | -1
CCS(=O)(=O)C1=NN2C(=N)/C(=C\c3ccc(SCc4ccco4)o3)C(=O)N=C2S1 | 12% | u | 1% | 13µM* | 20µM* | 0
COc1ccc(Cl)cc1N=C1NC(=O)CC(C(=O)Nc2ccccc2C(F)(F)F)S1 (configuration not stated) | 12% | x | x | u | x | x
CC[C@H](C)[C@H](NC(=O)[C@H](Cc1ccc(O)cc1)NC(=O)[C@@H]1CCCN1C(=O)[C@H](CCCN=C(N)N)NC(=O)[C@H](CCCN=C(N)N)NC(=O)[C@@H]1CCCN1C(=O)[C@H](CCCCN)NC(=O)[C@H](CC(N)=O)NC(=O)[C@H](CCC(N)=O)NC(=O)[C@H](Cc1ccc(O)cc1)NC(=O)[C@H](CC(C)C)NC(=O)[C@@H]1CCC(=O)N1)C(=O)N[C@@H](CC(C)C)C(=O)O | 12% | x | x | x | 15% | x
CC(=O)NC(CCS(C)(=O)=O)C(=O)Nc1cccc(C(C)=O)c1 (configuration not stated) | -1% | -4% | -1% | 25µM* | 14% | -1
Cc1ccc(C2CC(c3ccccc3)=NN2C(=S)Nc2ccccc2)o1 (configuration not stated) | -19% | -29% | u | -3%[12.7 µM] | 45µM* | 0
Cc1ccc(N(Cc2cc3ccccc3[nH]c2=O)C(=O)c2cccc(Cl)c2)cc1 | 5% | x | x | u | x | x
O=C(NCCc1ccccc1)C1(c2cccs2)CCOCC1 | 6% | x | x | -2%[59 µM] | x | x
NC(=O)c1c(NC(=O)Cn2cnc([N+](=O)[O-])n2)sc2c1CCCC2 | -4% | -3% | -1% | u | 7% | -1
Cc1ccc(NC(=O)CSc2nnc(NC(=O)C(C)C)s2)c(C)c1 | 12% | -2% | 2% | 84% | 14% | 0
COc1cc(OC)c(OC)cc1/C=C1\CCC/C(=C\c2cc(OC)c(OC)cc2OC)C1=O | -13% | 1% | 2% | 40µM* | -12% | -1
CC1=C(C(=O)OCCCBr)C(c2ccc3c(c2)OCO3)NC(=O)N1 (configuration not stated) | -11% | -20% | 2% | 50µM* | -3% | -1
CCC(=O)N1c2ccccc2CC1C(=O)NCCc1ccc(OC)cc1OC (configuration not stated) | 9% | x | x | 0%[12.7 µM] | x | x
O=C(Nc1cccc(NC(=O)c2ccccc2Cl)c1)c1ccc([N+](=O)[O-])o1 | 2% | -24% | -2% | 5%[59 µM] | 8% | 0
CC(C)Cn1cc(C(=O)N2CCN(c3cccc(Cl)c3)CC2)c2c3ccccc3n(C)c2c1=O | -5% | x | x | u | x | x
Cc1nc2cc(NCc3ccccc3O)ccc2n1Cc1ccccc1 | u | 3.4µM* | -6% | x | -11% | 0
CCS(=O)(=O)NCC(c1ccco1)N1CCN(c2ccc(OC)cc2)CC1 (configuration not stated) | 4% | x | x | 47%[59 µM] | x | x
CC(=O)Nc1ccc(S(=O)(=O)N2CCC(c3nnc(-c4ccc(C)cc4)o3)CC2)cc1 | -4% | -16% | 0% | 28µM* | 50µM* | 1
CCOC(=O)/C(=N/Nc1ccccc1OC)N1CCCc2ccccc21 | -27% | -4% | -1% | 2.5µM* | 3% | -2
COc1ccc(-c2csc(NC(=O)C3CCCO3)n2)cc1 (configuration not stated) | 12% | -14% | -3% | 13µM* | -17% | 1
SMILES | VDR inh | PLK1 PBD inh | MmCpn inh | G9a inh | Sfp PPTase inh | CCT modulator
COc1ccc(C2C(C#N)=C(N)Oc3cc(C)n(Cc4ccco4)c(=O)c32)cc1 (configuration not stated) | u | -28% | -1% | 25µM* | 32µM* | -1
C=CCOc1ccc(C2c3c(oc4ccccc4c3=O)C(=O)N2CCCN2CCOCC2)cc1 (configuration not stated) | 10% | u | 0% | 50µM* | -6% | -2
Cc1ccccc1NC(=O)CSc1nnc(COc2ccc(Cl)cc2)o1 | 3% | x | x | u | x | x
COc1ccc(C(=O)C[n+]2ccccc2C)cc1 | 32µM* | 6µM* | -1% | -6%[59 µM] | -14% | -3
COc1ccccc1/C=C/C=c1\sc2nc(=O)c(Cc3ccccc3)nn2c1=O | u | u | -3% | x | 56µM* | 0
Cc1ccc(-n2c(C)cc3c2CCCC3=O)cc1 | 13% | -6% | 0% | u | -13% | 3
Oc1ccc2ccccc2c1/C=N/c1nc2c(s1)CCCC2 | 4% | 13µM* | -2% | 1.4µM* | -2% | 0
COc1ccccc1NC(=O)NCc1ccccc1F | -12% | 34µM* | -1% | 3% | 12% | -2
O=C(O)C1=C(CSc2nnnn2CS(=O)(=O)O)CS[C@@H]2[C@H](NC(=O)[C@H](O)c3ccccc3)C(=O)N12 | 40µM* | x | x | u | 79µM* | x
CCOc1ccc(-c2cc(C(=O)Nc3ccc(NC(C)=O)cc3)no2)cc1 | 1% | x | x | 8%[59 µM] | x | x
Cc1ccc(S(=O)(=O)NCC2CCC(C(=O)NCCc3ccc(Cl)cc3)CC2)cc1 (configuration not stated) | 23% | x | x | -1%[59 µM] | x | x
c1ccc2nc3c(nc2c1)c1ccccc1n3CCN1CCOCC1 | 7% | -12% | -1% | -7%[12.7 µM] | 2% | 1
O=C1C=C[C@@H](O)[C@H]2[C@@H]3C(=O)N(C4CCCCC4)C(=O)[C@@H]3CC[C@H]12 | x | x | x | x | 0% | x
COCCN=c1scc(-c2cccs2)n1/N=C/c1ccc(O)c(O)c1O | -29% | 7.5µM* | 0% | 5.6µM* | 7.1µM* | -2
Cc1ccc(-c2nc(S(=O)(=O)c3ccc(Cl)cc3)c(N3CCCCC3)o2)cc1 | 1% | x | x | 2.8µM* | x | x
CCOCC(=O)Nc1nnc(COCC)s1 | 14% | u | 2% | 3%[59 µM] | 4% | -1
